According to PubChem BioAssay (Tox21):
Inconclusive results are not listed. A call without a number means that no potency is given here. Unmarked numbers belong to inactive results. Activity calls are given as the source filed them. The call rests on the fitted dose curve; in most records, active means well fitted activation curve with a large enough effect in the repeat runs; inconclusive means weak or mixed curves; inactive means flat fitted curve, though single readings scatter.
Potency means the concentration at half of the fitted maximal effect.

Assay: A CellTox Green Cytotoxicity Assay to monitor cytotoxicity in HEK293 cells - 16 hour (AID 1224888); further: nearly all actives have a fitted effect of over 35% in size
Details: CellTox Green fluorescence; series mostly up to 76.8 µM
Description: National Center for Advancing Translational Sciences [NCATS]
NIH Chemical Genomics Center [NCGC]
U.S. Environmental Protection Agency [EPA]
National Institutes of Environmental Health Sciences [NIEHS]
National Toxicology Program [NTP]
Cell-based models are critical for drug discovery. Determining the natural cytotoxic effects resulting from test compounds is an essential research activity. A CellTox Green Cytotoxicity Assay to monitor cytotoxicity in real time of continues cell culture during 40 hours of the compound treatment was used to screen Tox21 10K library compounds in Hek293 cells. CellTox Green Cytotoxicity Assay is a nonlytic, homogeneous, biofluorescent method to measure cytotoxicity in cell culture after experimental manipulation. The assay system uses a proprietary asymmetric cyanine dye that is excluded from viable cells but preferentially stains the dead cell's DNA. […] Viable cells produce no appreciable increases in fluorescence. Therefore, the fluorescence signal produced by the binding interaction with dead cell DNA is proportional to cytotoxicity.
The mixture of Hek293 cell suspension and reagents were dispensed at 600cells/6 ul/well in 1536-well tissue culture treated black solid bottom plates using a Multidrop dispenser. After the assay plates were incubated at a 37 C/5% CO2 incubator for 5 hours, 23 nL of compounds dissolved in DMSO, positive and negative controls was transferred to the assay plate by a pintool work station. The plates were incubated at 37 C for 40 hours. The fluorescence intensity were measured at 0h, 8h, 16h, 24h, 32h and 40h time points using ViewLux plate reader during compound treatment.
For `Sc1nc(S)nc(S)n1`, the Potency was “inactive”. In the case of `CCc1ccc(C(=O)C(C)CN2CCCCC2)cc1` (stereo not given), the Potency is reported as “inactive”. For `C=CC(=O)OCCCCCCCCCC`, the Potency was “inactive”. For `CCOc1ccccc1O`, the Potency was “inactive”. In the case of `Nc1nc(Cl)nc2c1ncn2[C@H]1C[C@H](O)[C@@H](CO)O1`, the Potency is reported as “inactive”. For `Cc1ccccc1CCO`, the Potency was “inactive”. With `COc1cccc([C@H](O)C2CCN(CCc3ccc(F)cc3)CC2)c1OC` the Potency was “inactive”. For `C=CC(=O)NC(C)(C)C`, the Potency was “inactive”. With `C=CC(C)(O)CC/C=C(/C)CCC=C(C)C` (stereo not given) the Potency was “inactive”. In the case of `Cc1c(-c2cccnc2)c2ccccc2n1CCCCC(=O)O`, the Potency is reported as “inactive”. For `CCC(=O)O[C@]1(C(=O)COC)[C@@H](C)C[C@H]2[C@@H]3CCC4=CC(=O)C=C[C@]4(C)C3(F)[C@@H](O)C[C@@]21C` (stereo not given in full), the Potency was “inactive”. For `OCCCO`, the Potency was “inactive”. With `N#CCCCC(C#N)CCC#N` (stereo not given) the Potency was “inactive”. For `CC(CN=Cc1ccccc1O)N=Cc1ccccc1O` (stereo not given), the Potency was “inactive”. With `CCCCCCCCS` the Potency was “inactive”. For `CO[C@@H]1[C@@H](O[C@@H]2O[C@H](C)[C@@H](O[C@H]3C[C@@](C)(O)[C@@H](O)[C@H](C)O3)[C@H](N(C)C)[C@H]2O)[C@@H](CC=O)C[C@@H](C)[C@@H](O[C@@H]2CC[C@H](N(C)C)[C@@H](C)O2)/C=C/C=C/C[C@@H](C)OC(=O)C[C@H]1OC(C)=O`, the Potency was “inactive”. With `Cc1ccc2c(Cl)cc(Cl)c(O)c2n1` the Potency was “inactive”. In the case of `CCCCCCCCCCCCN1CCOCC1`, the Potency is reported as “inactive”. In the case of `CCC(=O)O[C@@H]1C[C@H]2CC[C@]1(C)C2(C)C`, the Potency is reported as “inactive”. With `CCCC(=O)OCc1ccccc1` the Potency was “inactive”. With `O=C(OCCN1CCOCC1)c1cccnc1Nc1cccc(C(F)(F)F)c1` the Potency was “inactive”. For `OCCc1ccncc1`, the Potency was “inactive”. In the case of `O=c1[nH]nc(-c2ccc([N+](=O)[O-])o2)o1`, the Potency is reported as “inactive”. With `O=P(c1ccccc1)(c1ccccc1)c1ccccc1` the Potency was “inactive”. In the case of `NCCOCCOCCN`, the Potency is reported as “inactive”. With `CC(C)=CCC[C@H](C)CCO` the Potency was “inactive”. For `O=C(OC1C[C@H]2CC[C@@H](C1)[N+]21CCCC1)C(O)(c1ccccc1)c1ccccc1` (stereo not given in full), the Potency was “inactive”. For `OCC(O)c1ccccc1` (stereo not given), the Potency was “inactive”. For `CC(CCl)OC(C)CCl` (stereo not given), the Potency was “inactive”. With `Cc1nc2sccn2c(=O)c1CCN1CCC(=C(c2ccc(F)cc2)c2ccc(F)cc2)CC1` the Potency was “inactive”. In the case of `CCC[Si](OC)(OC)OC`, the Potency is reported as “inactive”. With `CC1(C)[C@@H]2CC[C@]3(C2)[C@@H]1C(=O)CCC3(C)C` the Potency was “inactive”. With `CCCCCCCCCCCCCCCCN` the Potency was 19 µM (active). In the case of `COC=O`, the activity change is reported as -10.1% [at 6.97 µM, stronger effect = higher value]. For `C1=COCCC1`, the Potency was “inactive”. For `Nc1cccc2c(=O)[nH][nH]c(=O)c12`, the Potency was “inactive”. With `C=CC(C)CCC=C(C)C` (stereo not given) the Potency was “inactive”. For `S=c1[nH][nH]c(=S)s1`, the Potency was “inactive”. In the case of `CC(C)CCCCCCCOC(=O)c1ccc(C(=O)OCCCCCCCC(C)C)c(C(=O)OCCCCCCCC(C)C)c1`, the Potency is reported as “inactive”. In the case of `CCCC(=O)OCCC(C)C`, the Potency is reported as “inactive”.
